Results published in PubChem BioAssay AID1159580 (chemical genetic matrix, 2015).
Values joined by “and” are separate entries in the source; they are usually repeats but may differ in a detail not shown here. Equal entries are not always repeated. Screen size: about 5,500 compounds; about 2,000 (36%) were called active. Roughly 18% stayed inconclusive and do not appear here. Cut-off read from the data, not from the text of the source: active = normalized growth mostly below about 0.91 (no sharp cut-off); inconclusive = no clear call, values can overlap the other calls; inactive = mostly above about 0.92. This is one part of the list.

Assay: chemical genetic growth profiling, strain panel (AID 1159580);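 note: tested at 20 µM; growth read once vehicle control cultures reached saturation at 30 °C; 1 = growth at the plate median or of vehicle wells; lower values mean less growth of the strain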
Conditions: S. cerevisiae deletion strains, growth OD

Measured: normalized growth

COc1ccc2c(c1)[nH]c1c(C)nccc12
inactive: locus YAL013W, strain DEP1, hits give low values 1.02 | locus YAL021C, strain ccr4, hits give low values 0.978 | locus YAL026C, strain drs2, hits give low values 1 | locus YAL030W, strain snc1, hits give low values 1 | locus YBL061C, strain skt5, hits give low values 0.993 | locus YBR009C, strain hhf1, hits give low values 0.992 | locus YBR021W, strain FUR4, hits give low values 1.03 | locus YBR023C, strain chs3, hits give low values 1 | locus YBR171W, strain sec66, hits give low values 0.987 | locus YBR229C, strain ROT2, hits give low values 1.02 | locus YBR231C, strain swc5, hits give low values 0.994 | locus YBR279W, strain paf1, hits give low values 0.991 | locus YCL011C, strain gbp2, hits give low values 1.01 | locus YCL016C, strain dcc1, hits give low values 1 | locus YCL029C, strain bik1, hits give low values 0.968 | locus YCL061C, strain MRC1, hits give low values 0.994 | locus YCL069W, strain vba3, hits give low values 0.995 | locus YCR088W, strain abp1, hits give low values 1 | locus YDL005C, strain med2, hits give low values 0.994 | locus YDL035C, strain GPR1, hits give low values 0.998 | locus YDL040C, strain nat1, hits give low values 0.995 | locus YDL074C, strain BRE1, hits give low values 1.03 | locus YDL101C, strain DUN1, hits give low values 1.01 | locus YDL134C, strain PPH21, hits give low values 1.02 | locus YDL185W, strain tfp1, hits give low values 0.968 | locus YDL192W, strain arf1, hits give low values 0.979 | locus YDR001C, strain nth1, hits give low values 0.991 | locus YDR069C, strain doa4, hits give low values 0.997 | locus YDR101C, strain arx1, hits give low values 0.987 | locus YDR137W, strain rgp1, hits give low values 1.01 | locus YDR150W, strain NUM1, hits give low values 0.978 | locus YDR159W, strain sac3, hits give low values 1.01 | locus YDR162C, strain NBP2, hits give low values 1.02 | locus YDR195W, strain ref2 1.01 | locus YDR297W, strain sur2, hits give low values 0.999 | locus YDR318W, strain mcm21, hits give low values 0.986 | locus YDR334W, strain swr1, hits give low values 0.991 | locus YDR335W, strain msn5, hits give low values 0.994 | locus YDR388W, hits give low values 0.98 | locus YDR392W, strain spt3, hits give low values 0.991 | locus YDR502C, strain sam2, hits give low values 0.995 | locus YEL003W, strain gim4, hits give low values 0.988 | locus YEL037C, strain rad23, hits give low values 0.991 | locus YEL061C, strain CIN8 (second series), hits give low values 0.99 | locus YEL061C, strain CIN8, hits give low values 1.01 | locus YER015W, strain faa2, hits give low values 0.988 | locus YER016W, strain bim1, hits give low values 0.997 | locus YER110C, hits give low values 0.969 | locus YER111C, strain swi4, hits give low values 0.998 | locus YER155C, strain BEM2 (second series), hits give low values 0.95 | locus YER155C, strain BEM2, hits give low values 1.01 | locus YER167W, strain BCK2, hits give low values 1 | locus YFR010W, strain ubp6, hits give low values 0.982 | locus YGL078C, strain dbp3, hits give low values 0.972 | locus YGL086W, strain mad1, hits give low values 0.981 | locus YGL167C, strain pmr1, hits give low values 0.991 | locus YGL173C, strain kem1, hits give low values 0.999 | locus YGL227W, strain vid30, hits give low values 0.984 | locus YGL240W, strain doc1, hits give low values 0.989 | locus YGL248W, strain PDE1, hits give low values 1.02 | locus YGL253W, strain hxk2, hits give low values 0.995 | locus YGR078C, strain PAC10, hits give low values 1.03 | locus YGR135W, strain pre9, hits give low values 0.981 | locus YGR229C, strain SMI1, hits give low values 1.07 | locus YGR252W, strain gcn5, hits give low values 0.931 | locus YHR013C, strain ard1, hits give low values 1.01 | locus YHR027C, strain rpn1, hits give low values 0.991 | locus YHR030C, strain SLT2, hits give low values 1.01 and 1.02 | locus YHR079C, strain IRE1 (second series), hits give low values 0.988 | locus YHR079C, strain IRE1, hits give low values 1.03 | locus YHR094C, strain hxt1, hits give low values 0.963 | locus YHR129C, strain ARP1, hits give low values 1.01 | locus YHR142W, strain chs7, hits give low values 1.01 | locus YHR200W, strain rpn10, hits give low values 0.97 | locus YIL066C, strain RNR3, hits give low values 1.02 | locus YIL073C, strain SPO22, hits give low values 0.887 | locus YIL125W, strain kgd1, hits give low values 0.986 | locus YIR030C, strain dcg1, hits give low values 0.994 | locus YJL092W, strain hpr5, hits give low values 0.996 | locus YJL095W, strain BCK1 (second series), hits give low values 1 | locus YJL095W, strain BCK1, hits give low values 1.07 and 1.01 | locus YJL115W, strain asf1, hits give low values 0.979 | locus YJL129C, strain trk1, hits give low values 0.987 | locus YJL134W, strain LCB3, hits give low values 1.01 | locus YJL154C, strain vps35, hits give low values 1 | locus YJL164C, strain tpk1, hits give low values 0.997 | locus YJL166W, strain qcr8, hits give low values 0.991 | locus YJL168C, strain set2, hits give low values 0.996 | locus YJL187C, strain SWE1 (second series), hits give low values 1.01 | locus YJR043C, strain POL32, hits give low values 0.989 | locus YJR066W, strain TOR1, hits give low values 0.972
